Bioassay records as filed in PubChem BioAssay.
KDM4E inh = inhibitors of human JMJD2E histone demethylase; 1.6% of 230,000 active; B2RXH2; JMJD2E catalytic domain, FDH-coupled NADH fluorescence (FDH is formaldehyde dehydrogenase); AID 2147; Potency, µM (series often up to 57.1 µM), inactives show top-dose activity change, negative = inhibition, usual class: inhibitors; active = well fitted inhibition curve with a large enough effect, not every such curve was filed as active; inconclusive = small, poorly fitted or top-dose-only effect, or another doubt; inactive = no such curve, though single readings can be large or run the other way;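 note: 0% = wells with enzyme and -100% = buffer wells without enzyme; nearly all actives have a fitted effect of over 50% in size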
NPSR antag = neuropeptide S receptor (human) antagonism, cAMP | Q6W5P4 | CHO-NPSR cells, cAMP TR-FRET, antagonist mode | Potency, µM (series often up to 38.3 µM), for inactives: at the highest dose activity change, negative = inhibition, most hits filed as inhibitors | 1% of 220,000 active | AID 1461; note: % is set by controls: 0 for no effect and ±100 for the full control effect; nearly all actives have a fitted effect of over 50% in size
IMPase Li cell = IMPase inhibition in cells with lithium potentiation | Potency, µM (titrated, usually from 59.4 µM), inactives show at the top dose activity, negative = IMPase inhibition, most hits filed as inhibitors | 0.35% of 210,000 active | CHO-M1 cells, IP1 TR-FRET (IP-One), carbachol + lithium;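 note: IP1 builds up when IMPase is blocked and the TR-FRET signal falls; plate controls were basal vehicle for no effect and high inhibitor control for full effect; nearly all actives have a fitted effect of over 50% in size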
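Concentration–response in CHO-M1 cells, lithium-potentiated; 30 min at 37C. IP1 detected by competitive TR-FRET after 10 min lysis at RT. Hill-fitted AC50.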
Sfp PPTase inh = blocks B. subtilis Sfp PPTase activity; Biochemical Sfp PPTase activity, qHTS; Potency, µM, for the others: largest response in the series, negative = inhibition, actives largely listed as inhibitors; 3.5% of 310,000 active;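 note: the enzyme is Sfp with the accession as filed and its product quenches rhodamine fluorescence; 0% = enzyme reaction without inhibitor and -100% = no enzyme wells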
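Buffer: 50 mM Hepes-Na pH 7.6, 10 mM MgCl2, 0.01% Nonidet P-40, 0.01% BSA. Enzyme 15 nM, pre-exposed to compound 15 min; substrates then added and fluorescence change tracked over 30 min.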
GCN5L2 inh = blocks human GCN5L2 histone acetyltransferase. Q92830. GCN5L2 HAT assay, ThioGlo1 CoA-SH fluorescence. Potency, µM (highest dose often 58.9 µM), without a hit: at the top dose activity change, negative = inhibition, hits mostly inhibitors. 0.21% of 390,000 active; note: % is set by controls: 0 for no effect and ±100 for the full control effect
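ThioGlo1-coupled HAT assay: 20nM GCN5L2, 70uM acetyl-CoA, 75uM H3(1-25) peptide, pH 7.5. Fluorescence read at 340/540nm at start and after 20 min at room temperature.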
Epigenetic reg = regulators of epigenetic silencing causing reporter derepression in mouse cells. murine LDR cells, GFP reporter derepression, 30 h. 0.2% of 280,000 active. AID 1865. Potency, µM (series often up to 53.9 µM), for inactives: at the top dose GFP activation, actives largely listed as activators; note: % of control where 0% means no effect; nearly all actives have a fitted effect of over 60% in size
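Murine LDR cells carrying a silenced, genomically integrated CMV-driven GFP reporter were exposed to compound for 30 hours at 37 C. After PBS washes, GFP-positive cells (20–120 um objects) were counted by laser-scanning microplate cytometry.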
An asterisk follows results filed as active; u = inconclusive; x = no result given; ! = not confirmed by another sample; [ ] = remark or other dose. Compounds with a hit are over-represented: about 3.6% of the library has one in this group of screens. Unless noted, calls come from the whole dose curve; as a rule, active = well fitted curve in the direction sought with a large enough effect; inconclusive = small, poorly fitted or top-dose-only effect, or another doubt; inactive = no such curve, though single readings can be large; an effect the other way counts as inactive or inconclusive. Potency is the fitted concentration of half-maximal effect.

SMILES	KDM4E inh	NPSR antag	IMPase Li cell	Sfp PPTase inh	GCN5L2 inh	Epigenetic reg
CCCN(CCC)CCc1ccc(O)c(O)c1	20µM*	2%[46.1 µM]	34%	-24%	-5%	-1%
O=c1c2ccccc2nc(/C=C/c2cccnc2)n1Cc1ccccc1	7.9µM*	17%	17%	32µM*	1%	0%
CN1C(=O)NC(=O)/C(=C/c2ccc(C(=O)O)cc2)C1=O	-10%	17%	x	45µM*	-10%	-1%
C[C@H](N)C(=O)N[C@@H](C)C(=O)N[C@@H](Cc1ccccc1)C(=O)CCl	x	x	2%	17%	9%	1%
CCOC(=O)c1c(C)c(P(=S)(N2CCOCC2)N2CCOCC2)n(C)c1C	-8%	-1%[46.1 µM]	-6%[38.3 µM]	32µM*	-6%	0%
CC(C)(C)c1ccc(O)c(C[N+](C)(C)C)c1	x	x	1%	x	x	x
Fc1ccc(C(OCCN2CCN(C/C=C/c3ccccc3)CC2)c2ccc(F)cc2)cc1	x	x	35%	45µM*	-18%	0%
COC(=O)[C@@H]1[C@@H](C(=O)OC)C2(c3ccccc3-c3ccccc32)N(c2ccc(Cl)cc2)N1C#N	u	6.3µM*	11%	20%	-5%	u
Cc1c(F)c(F)c(COC(=O)C2C(/C=C(\Cl)C(F)(F)F)C2(C)C)c(F)c1F (stereo unspecified)	x	x	x	9%	0%	x
CCC(=O)c1cn(Cc2ccccc2)c2ccccc12	4%	36%	-1%	8%	11%	0%
NC(=O)O	x	x	x	12%	-17%	x
Cc1ccc(-n2c(O)c(C=NCc3ccccn3)c(=O)[nH]c2=S)cc1	-2%	0%[7.67 µM]	x	-17%	u	0%
COCCNC(=O)c1c(N)n(Cc2ccco2)c2nc3ccccc3nc12	u	u	-10%[38.3 µM]	-26%	u	0%
Nc1ccc(-c2ccc(N)c(Cl)c2)cc1Cl	x	x	26%	x	x	x
CC[C@@H]1[C@@H]2Cc3ccc(O)cc3[C@@]1(CC)CCN2C	x	x	1%	x	x	x
COC(=O)[C@]1(C)C[C@H]1[C@H](NP(=O)(c1ccccc1)c1ccccc1)c1ccccc1	8%	13µM*	3%	-1%	-2%	0%
CCOc1ccc(-n2nc3c(=S)[nH]nc(C)c3c2C)cc1	2%	6.3µM*	5µM*	25%	-2%	2%
O=C(NC1CN2CCC1CC2)c1ccc(-c2ccc([N+](=O)[O-])cc2)o1 (stereo unspecified)	-2%	-13%	10%	56µM*	-5%	-3%
CN(C)C(=S)SSC(=S)N(C)C	25µM*	u	27%	3.5µM*!	14µM*	0%
O=C(CCC(=O)N1CCOc2ccc(Cl)cc21)N1CCC2(CC1)OCCO2	x	x	x	-3%	-1%	x
Cc1cc2c(C(C)C)c(O)c(O)c(C=O)c2c(O)c1-c1c(C)cc2c(C(C)C)c(O)c(O)c(C=O)c2c1O	7.1µM*	u	10%	89µM*!	7.9µM*	7%
COCCCn1c(N)c(C(=O)NCc2ccco2)c2nc3ccccc3nc21	u	-31%	x	22µM*	u	6%
COc1cccc(-n2c(=S)[nH]c3ccccc3c2=O)c1	-7%	-3%	-2%	17%	-6%	0%
CC(C)N1CC=C(c2c[nH]c3ccccc23)CC1	u	-12%[46.1 µM]	-9%[38.3 µM]	-1%	-24%	-1%
C[C@]12CC(=CO)C(=O)C[C@@H]1CC[C@@H]1[C@@H]2CC[C@@]2(C)[C@H]1CC[C@]2(C)O	-19%	6.3µM*	x	-14%	-4%	2%
ClCc1ccccc1	x	x	-7%	x	x	x
COc1ccc(N2C(=O)NC(=O)/C(=C/c3ccc4c(c3)Cc3ccccc3-4)C2=O)cc1	u	-12%	-14%	56µM*	-20%	6%
